Reference: PubChem BioAssay (NCI)
The panel holds about 83,000 compounds, 20% with a hit somewhere; the sample as a whole holds those more often.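 Each cell line was grown in a 96-well plate and treated with one concentration of compound for 48 hours. Values below 10 were considered active.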 Unmarked numbers belong to inactive results. The source made the active and inactive calls.

Legend:
Test in all cases: NCI-60 one-dose screen, 48 h (100 = growth as untreated, 0 = no growth, -100 = all killed)
Conditions in all cases: 10 µM unless noted
HCT-15 colon = tested on: HCT-15 colon
HT29 colon = tested on: HT29 colon
SNB-75 CNS = tested on: SNB-75 CNS
SNB-19 CNS = tested on: SNB-19 CNS
U251 CNS = tested on: U251 CNS
PC-3 prostate = tested on: PC-3 prostate
SK-MEL-5 melanoma = tested on: SK-MEL-5 melanoma
UACC-62 melanoma = tested on: UACC-62 melanoma
LOX IMVI melanoma = tested on: LOX IMVI melanoma
SK-MEL-28 melanoma = tested on: SK-MEL-28 melanoma
SK-MEL-2 melanoma = tested on: SK-MEL-2 melanoma
EKVX NSCLC = tested on: EKVX NSCLC
SN12C renal = tested on: SN12C renal
UO-31 renal = tested on: UO-31 renal
TK-10 renal = tested on: TK-10 renal
ACHN renal = tested on: ACHN renal
CAKI-1 renal = tested on: CAKI-1 renal
CCRF-CEM leukemia = tested on: CCRF-CEM leukemia
MOLT-4 leukemia = tested on: MOLT-4 leukemia

Row | SMILES | growth (HCT-15 colon) | growth (HT29 colon) | growth (SNB-75 CNS) | growth (SNB-19 CNS) | growth (U251 CNS) | growth (PC-3 prostate) | growth (SK-MEL-5 melanoma) | growth (UACC-62 melanoma) | growth (LOX IMVI melanoma) | growth (SK-MEL-28 melanoma) | growth (SK-MEL-2 melanoma) | growth (EKVX NSCLC) | growth (SN12C renal) | growth (UO-31 renal) | growth (TK-10 renal) | growth (ACHN renal) | growth (CAKI-1 renal) | growth (CCRF-CEM leukemia) | growth (MOLT-4 leukemia)
1 | COc1cc2nc(-c3ccc(C(F)(F)F)cc3)cc(OCCCN3CCOCC3)c2cc1OC | 7.76% (active) | 17.4% | -9.47% (active) | 61% | 42.6% | 42.1% | -33.1% (active) | -26.1% (active) | -82.1% (active) | 42.1% | 47.4% | 61.6% | 41.3% | 33% | 96.6% | 34.3% | -13.1% (active) | 37.5% | 44.9%
2 | CCCOc1ccc(/C=N/Nc2cc(C)nc3ccc(Br)cc23)cc1 | -20.9% (active) | 26.5% | 105% | 101% | 25.7% | 87.6% | 100% | 96.1% | 59.9% | 102% | 93% | 81.7% | 84.4% | 72.6% | 111% | 97.7% | 91.3% | 28.3% | 73.9%
3 | COc1c(Cl)c2c(c(OC)c1OC)-c1ccc(SC)c(=O)cc1[C@@H](NC(=O)OCC(F)(F)F)CC2 | 9.54% (active) | 13.5% | 37.4% | 29.4% | 20.6% | 24.7% | -7.65% (active) | 34.4% | 15.1% | 63% | 46.3% | 40% | 24.2% | 28.6% | 44.5% | 25.8% | 15.6% | 4.8% (active) | 3.85% (active)
4 | CN(C)CCn1c2ccc(Br)cc2c2nc3ccccc3nc21 | 20.2% | 16.9% | 42.3% | 31.6% | 32.2% | 34% | 46.8% | 57.1% | 14.8% | 84.8% | 41.8% | 41.6% | 26.5% | 11% | 62.4% | 9.3% (active) | 13.8% | 28.4% | 13.7%
5 | COc1cc2cc(CN3CCN(c4nccc(-c5ccc6ccccc6c5)n4)CC3)c(=O)[nH]c2cc1OC | 21.2% | 69% | 104% | 76.7% | 22.9% | 60.7% | 85.4% | 95.1% | 90.2% | 102% | 97.8% | 94.5% | 51.7% | 74.9% | 91% | 75.7% | 99.5% | 49.1% | 54.1%
6 | C=C1C(=O)O[C@H]2[C@H]1CC/C(CNC(=O)C(C)c1ccc(CC(C)C)cc1)=C\CC[C@@]1(C)O[C@@H]21 (stereo partly specified) | -55.7% (active) | -52.4% (active) | 64.5% | 48.9% | 45.2% | 16.6% | 61.3% | -27.2% (active) | -80.3% (active) | -76.9% (active) | 32.9% | 0% (active) | -0.803% (active) | -99.7% (active) | -61% (active) | -95.9% (active) | -7.71% (active) | -1.13% (active) | 0.34% (active)
7 | CC1(C)CC[C@]2(C(=O)O)CC[C@]3(C)C(=CC[C@@H]4[C@@]5(C)Cc6c([nH]c7ccccc67)C(C)(C)[C@@H]5CC[C@]43C)[C@@H]2C1 | 21.3% | 27.2% | 49.4% | 60% | 25.7% | 42.7% | 73.7% | 63.7% | 40.3% | 83.2% | 72.6% | 34.3% | 42.8% | 32.7% | 31.3% | 18.2% | 17.5% | 30.6% | 32.3%
8 | O=C(NCCc1ccccc1)Nc1ccc2cc3ccc(NC(=O)NCCc4ccccc4)cc3nc2c1 | 97.1% | 31.4% | 17.1% | -31.8% (active) | -26.4% (active) | 19.3% | 60.9% | -51.2% (active) | -79.8% (active) | -29.4% (active) | 0.339% (active) | 71.9% | -40.1% (active) | 89.9% | 99.2% | 100% | 86.6% | 0.959% (active) | -46.4% (active)
9 | CN(C)c1ccc(C2C(C#N)=C(/N=C/c3ccccc3)Oc3c2ccc2ccccc32)cc1 (stereo unspecified) | 48% | 69.9% | -0.718% (active) | 74.2% | 74.8% | 50.7% | 71.5% | 49.2% | 54.6% | 80.1% | 70.8% | 73.4% | 78% | 50.6% | 144% | 71.6% | 20.7% | 66.7% | 67.7%
10 | COc1ccc(/C=C(\C#N)n2nc3cccc(F)c3n2)cc1 | 96.9% | 112% | 81.5% | 94.6% | 102% | 111% | 95.8% | 91% | 101% | 103% | 100% | 104% | 104% | 89.6% | 100% | 99.7% | 81.2% | 98% | 100%
11 | COc1ccc(C/C(C)=C(/c2ccc(OCCCN(C)C)cc2)c2ccc(OC(C)=O)cc2)cc1 | 19.3% | 4.9% (active) | 74.1% | 82.3% | 61.7% | 79.3% | 69.6% | 51.3% | 47.8% | 2.23% (active) | 101% | 80.9% | 80.8% | 62.2% | 98.9% | 85% | 81.6% | 63.1% | 55.9%
12 | O=C(Cc1ccc(/C=C/C(=O)c2nccs2)cc1)Nc1ccccc1 | 78.4% | 72.7% | 108% | 84.8% | 47.7% | 91.7% | 88.8% | 83.9% | 72.4% | 105% | 105% | 103% | 91.9% | 89.1% | 98.8% | 96.5% | 99.9% | 14.4% | 6.27% (active)
13 | CCOC(=O)CCN(CC(C)C)C(=S)Nc1ccccc1 | 99.5% | 105% | 105% | 99.9% | 100% | 105% | 102% | 99.8% | 105% | 106% | 102% | 100% | 98.3% | 94.4% | 104% | 101% | 102% | 118% | 100%
14 | CCOC(=O)c1ccc2c(c1)ncn2-c1ccc(NC(=O)Nc2cccc(C)c2)cc1 | 13.6% | 49.1% | 87.6% | 49.8% | 46.1% | 67.4% | 83.2% | 71.3% | 5.37% (active) | 88.7% | 85.4% | 84.7% | 69.6% | 66.6% | 123% | 66.7% | 74.6% | 45.8% | 43.2%
